# Measured values from PubChem BioAssay (NCATS).
# Results filed as inconclusive are left out. Active and inactive are the calls of the source. Calls come from the whole dose curve; as a rule, active = well fitted curve in the direction sought with a large enough effect; inconclusive = small, poorly fitted or top-dose-only effect, or another doubt; inactive = no such curve, though single readings can be large; an effect the other way counts as inactive or inconclusive.
# Assay: High Content Imaging Cell-Based qHTS for Inhibitors of the mTORC1 Signaling Pathway in MEF Cells (AID 2667); note: potency is the fitted concentration of half-maximal effect;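 for activity change, negative = inhibition: Tsc2-/- p53-/- MEFs stably re-expressing wild-type Tsc2 exposed 24 h; plate controls were DMSO wells for no effect and rapamycin control wells for full effect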
# Conditions: series mostly up to 38.3 µM; activity change, negative = inhibition: at the top concentration
# In short: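 WT MEFs (Tsc2-/-, p53-/- re-expressing Tsc2), in DMEM + 10% FBS, were treated with compound for 24 h at 37 C. Cells were then fixed and stained for phospho-rpS6 Ser235/236 with propidium iodide as cell count. Values are % positive cells, with thresholds set against rapamycin-treated cells.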
SMILES,"activity change, negative = inhibition",Potency
Cc1cc(NC2CCCCC2)nc(-n2nc(C)cc2C)n1,-100% (inactive),
CCCCCCCCCCCCCCCCCC(=O)NCC(COP(=O)([O-])OCC[N+](C)(C)C)OCC (stereo not drawn),-100% (inactive),
Nc1ncnc2c1c(I)cn2[C@@H]1C[C@H](N)[C@@H](O)[C@H]1O,-10.6% (inactive),
O=C1NC(=O)/C(=C/c2ccc(-c3ccc(F)cc3O)o2)S1,-100% (inactive),
CC(C)(C=O)Cc1cc(C(C)(C)C)c(O)c(C(C)(C)C)c1,-100% (inactive),
CC(C)ON([C@@H](C(=O)NO)C(C)C)S(=O)(=O)c1ccc(-c2ccccc2)cc1,,5.85 µM (active)
Nc1ncnc2c1ncn2[C@@H]1O[C@H](COP(=O)(O)OP(=O)(O)OP(=O)(O)OP(=O)(O)OC[C@@H]2O[C@H](n3cnc4c(N)ncnc43)[C@@H](O)[C@H]2O)[C@@H](O)[C@H]1O,-100% (inactive),
Clc1ccc(N2CCN(Cc3cc4ccccn4n3)CC2)cc1,-100% (inactive),
Cc1nc2sccn2c(=O)c1CCN1CCC(=C(c2ccccc2)c2ccc(F)cc2)CC1,-100% (inactive),
CCCCCCCCCCCCCCCCCCNC(=O)OCC(COP(=O)([O-])OCC[n+]1ccsc1)OC (stereo not drawn),-100% (inactive),
CNC(=O)[C@H]1O[C@@H](n2cnc3c(NCc4ccc(N)cc4)ncnc32)[C@H](O)[C@@H]1O,-100% (inactive),
C#C[C@]1(O)CC[C@H]2[C@@H]3CCC4=Cc5oncc5CC4(C)[C@H]3CCC21C (stereo partly drawn),-100% (inactive),
O=C(c1ccc(OCCCc2cnc[nH]2)cc1)C1CC1,-100% (inactive),
CNC(=O)[C@H]1O[C@@H](n2cnc3c(NCc4cccc(I)c4)ncnc32)[C@H](O)[C@@H]1O,-100% (inactive),
O=C(c1ccc(Cl)cc1)N1CCN(c2ccc([N+](=O)[O-])c3ncccc23)CC1,-17.9% (inactive),
O=P(O)(O)C(Cl)(Cl)P(=O)(O)O,-100% (inactive),

SMILES,"activity change, negative = inhibition",Potency
CCCCCC(O)c1cccc(OCc2ccc3ccccc3n2)c1 (stereo not drawn),-100% (inactive),
Nc1nc(Nc2ccccc2)nc2c1ncn2[C@@H]1O[C@H](CO)[C@@H](O)[C@H]1O,-100% (inactive),
C=CC(=O)c1ccc(CCCCCC)cc1,-100% (inactive),
C[N+]1(C)CCC(OC(=O)C(c2ccccc2)c2ccccc2)CC1,-100% (inactive),
CCCCCCCCc1ccc(-c2ccc(C(=O)O)cc2)cc1,-100% (inactive),
CCc1c(C(=O)NCCc2ccc(N3CCCCC3)cc2)[nH]c2ccc(Cl)cc12,-100% (inactive),
O=C(O)CC1CC(c2ccccc2)=NO1 (stereo not drawn),-100% (inactive),
Nc1nc(Cl)nc2c1ncn2[C@@H]1O[C@H](COP(=O)(O)OP(=O)(O)OP(=O)(O)O)[C@@H](O)[C@H]1O,-100% (inactive),
Cn1cc(C2=C(c3ccc(Cl)cc3Cl)C(=O)NC2=O)c2ccccc21,-100% (inactive),
C[N+](C)(C)CCOP(=O)(O)OP(=O)([O-])OC[C@H]1O[C@@H](n2ccc(N)nc2=O)[C@H](O)[C@@H]1O,-100% (inactive),
Cc1ccc(S(=O)(=O)/C=C/C#N)cc1,-100% (inactive),
NC(=S)NCCC[C@H](N)C(=O)O,-100% (inactive),
O=C(O)c1cc([N+](=O)[O-])ccc1NCCCc1ccccc1,-100% (inactive),
NC[C@H]1O[C@@H](n2cnc3c(N)ncnc32)[C@H](O)[C@@H]1O,-100% (inactive),
N.N.N.N.N.N.N.N.N.N.N.N.N.N.O.O.[Ru+4].[Ru+5].[Ru+5],-100% (inactive),
C=CC(C)=C[C@@]1(C)SC(=O)C(C)=C1O,-100% (inactive),

# Assay: Cytometry Cell-Based qHTS for Inhibitors of the mTORC1 Signaling Pathway in MEF cells (AID 2668);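 note: Tsc2-/- p53-/- mouse embryonic fibroblasts stably re-expressing wild-type Tsc2; percent cells positive for phospho-rpS6 Ser235/236 relative to propidium iodide stain; plate controls were DMSO wells for no effect and 7.5 nM rapamycin control wells for full effect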
# Conditions: mTORC1 pathway readout; series mostly up to 38.3 µM; activity change, negative = inhibition: at the top concentration
# In short: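 In MEFs grown in DMEM + 10% FBS, a 24 hrs compound exposure preceded imaging of phospho-rpS6 Ser235/236 by laser-scanning cytometry.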
row,SMILES,"activity change, negative = inhibition"
1,Cc1cc(NC2CCCCC2)nc(-n2nc(C)cc2C)n1,1.62% (inactive)
2,CCCCCCCCCCCCCCCCCCNC(=O)OCC(COP(=O)([O-])OCC[n+]1ccsc1)OC (stereo not drawn),6.82% (inactive)
3,C#C[C@]1(O)CC[C@H]2[C@@H]3CCC4=Cc5oncc5CC4(C)[C@H]3CCC21C (stereo partly drawn),-0.31% (inactive)
4,O=P(O)(O)C(Cl)(Cl)P(=O)(O)O,2.97% (inactive)
5,CCCCCC(O)c1cccc(OCc2ccc3ccccc3n2)c1 (stereo not drawn),-21% (inactive)
6,Cn1cc(C2=C(c3ccc(Cl)cc3Cl)C(=O)NC2=O)c2ccccc21,1.33% (inactive)
7,C[N+](C)(C)CCOP(=O)(O)OP(=O)([O-])OC[C@H]1O[C@@H](n2ccc(N)nc2=O)[C@H](O)[C@@H]1O,9.76% (inactive)

# Assay: Validation screen for small molecules that induce DNA re-replication in MCF 10A normal breast cells (AID 463097); note: nearly all actives have a fitted effect of over 60% in size; note: potency is the fitted concentration of half-maximal effect; for re-replication induction: 0% is about no effect
# Conditions: MCF 10A cells, DNA re-replication phenotype imaging; series mostly up to 46.1 µM; re-replication induction: at the top concentration
# In short: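 Following 48 hr compound incubation (37 C, 5% CO2), MCF 10A cells receive Hoechst for 40 min at 37 C. Nuclei are then scanned (excitation 405 nm, emission 500-530 nm) for total fluorescence intensity.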
SMILES,Potency,re-replication induction
CCCCCCCCCCCCCCCCCC(=O)NCC(COP(=O)([O-])OCC[N+](C)(C)C)OCC (stereo not drawn),1.12 µM (active),
CC(C)(C=O)Cc1cc(C(C)(C)C)c(O)c(C(C)(C)C)c1,,21.5% (inactive)
O=c1[nH]c2ccccc2n1CCCN1CCN(C(c2ccccc2)c2ccccc2)CC1,,12.1% (inactive)
O=C(O)c1cc([N+](=O)[O-])ccc1NCCCc1ccccc1,,24.5% (inactive)
